In the library only some 8.8% were active in any assay of this set; here they are far more common.
HPGD block: inhibitors of human 15-hydroxyprostaglandin dehydrogenase (HPGD); purified HPGD, NADH fluorescence kinetic, PGE2 substrate; AID 894; Potency, µM, for inactives: at the highest dose activity change, negative = inhibition, actives largely listed as inhibitors; P15428; hit rate 4.3% among 150,000; further: on the % scale 0 is the no-effect control and ±100 the full control effect
Target sequence (P15428 whole entry, looked up): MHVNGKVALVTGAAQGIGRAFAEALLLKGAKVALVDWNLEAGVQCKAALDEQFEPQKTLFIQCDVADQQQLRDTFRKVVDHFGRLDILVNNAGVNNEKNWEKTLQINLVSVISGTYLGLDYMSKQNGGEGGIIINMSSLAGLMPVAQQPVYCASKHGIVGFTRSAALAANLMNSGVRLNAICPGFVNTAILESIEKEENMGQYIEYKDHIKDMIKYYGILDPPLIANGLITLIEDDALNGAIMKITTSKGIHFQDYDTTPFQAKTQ
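20 nM HPGD preincubated 15 min at room temperature with compound in 50 mM Tris-HCl pH 8, 0.01% Tween 20. Started with 1 mM NAD+ and 30 uM prostaglandin E2; NADH fluorescence (360/450 nm) read 5 times over 30-s intervals, last minus first.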
ALDH1A1 block: blocks purified human ALDH1A1 activity. P00352. Purified ALDH1A1, NADH fluorescence, propionaldehyde substrate. Potency, µM (series often up to 75.3 µM), for inactives: top-dose activity, negative = inhibition, hits mostly inhibitors. hit rate 7.3% among 220,000;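 further: plate controls were no enzyme wells and a reference inhibitor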
Target sequence (P00352 whole entry, looked up): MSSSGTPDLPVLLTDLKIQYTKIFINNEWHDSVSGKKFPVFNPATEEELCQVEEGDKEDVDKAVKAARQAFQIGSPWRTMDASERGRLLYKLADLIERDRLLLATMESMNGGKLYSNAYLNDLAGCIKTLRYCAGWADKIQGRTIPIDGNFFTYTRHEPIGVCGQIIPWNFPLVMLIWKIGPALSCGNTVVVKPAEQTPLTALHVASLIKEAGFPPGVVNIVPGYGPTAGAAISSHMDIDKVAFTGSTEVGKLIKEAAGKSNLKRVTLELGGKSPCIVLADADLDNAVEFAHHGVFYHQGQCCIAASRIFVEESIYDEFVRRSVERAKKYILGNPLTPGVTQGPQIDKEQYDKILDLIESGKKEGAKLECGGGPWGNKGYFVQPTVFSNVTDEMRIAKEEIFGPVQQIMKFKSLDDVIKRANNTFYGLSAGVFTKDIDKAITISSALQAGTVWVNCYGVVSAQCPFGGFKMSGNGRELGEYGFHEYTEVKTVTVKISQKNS
Lamin A splicing: changes lamin A minigene splicing in HeLa cells; hit rate 0.01% among 200,000; Potency, µM (highest dose often 46.1 µM), inactives show top-dose ratio change, negative = inhibition, hits mostly inhibitors; HeLa LMNA splicing GFP/RFP minigene ratio, 48 h; active means well fitted inhibition curve with a large enough effect in the signal ratio, with a control signal flat, not every such curve was filed as active; inconclusive means small, poorly fitted or top-dose-only effect, or effect the other way, or a change in a side signal; the % refers to the signal ratio; further: on the % scale 0 is the no-effect control and ±100 the full control effect
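Read-out is the ratio of GFP to DsRed2 object intensity, acquired by 488 nm laser-scanning cytometry on HeLa lamin A-EGFP minigene reporter cells. Compound incubation 48 hrs at 37 °C in Opti-MEM with 2% FBS; DMSO 0.5% final.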
HttQ103 aggreg: mutant huntingtin aggregation inhibition; PC12 HttQ103-GFP aggregates, Acumen cytometry, 40 h; Potency, µM (series often up to 46.1 µM), for inactives: at the highest dose activity change, negative = inhibition, hits mostly inhibitors; hit rate 1.1% among 220,000; AID 1688; active means well fitted curve in the direction sought with a large enough effect; inconclusive means small, poorly fitted or top-dose-only effect, or another doubt; inactive means no such curve, though single readings can be large; an effect the other way counts as inactive or inconclusive; further: on the % scale 0 is the no-effect control and ±100 the full control effect; nearly all actives have a fitted effect of over 60% in size
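Huntingtin Q103 exon 1–GFP aggregates in induced PC12 cells (100 nM tebufenozide) were quantified by cytometry from lysates, with compounds dosed in titration.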
HTT ATP protect: cytoprotection in Huntington HTT-Q103 PC12 cell model; PC12 HTT-Q103 induced, cytoprotection, ATP luminescence, 40 h; Potency, µM (highest dose often 56.4 µM), for inactives: cytoprotection (ATP increase), hits mostly activators; hit rate 0.14% among 230,000; AID 1471; active means well fitted curve in the direction sought with a large enough effect; inconclusive means small, poorly fitted or top-dose-only effect, or another doubt; inactive means no such curve, though single readings can be large; an effect the other way counts as inactive or inconclusive; further: % of control where 0% means no effect; nearly all actives have a fitted effect of over 45% in size
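Huntington model: PC12 line, ecdysone-inducible HTTQ103 exon1–GFP, tebufenozide 100 nM. Test articles in a dose series. Endpoint luminescence from cellular ATP.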
Active calls of the source: *; ? = inconclusive; . = no result given; [ ] = another dose, or the depositor's remark. Unless noted, the call rests on the fitted dose curve; in most records, active means well fitted inhibition curve with a large enough effect (not every such curve was filed as active); inconclusive means small, poorly fitted or top-dose-only effect, or another doubt; inactive means no such curve, though single readings can be large or run the other way. Potency means the concentration at half of the fitted maximal effect.

SMILES	HPGD block	ALDH1A1 block	Lamin A splicing	HttQ103 aggreg	HTT ATP protect
CCc1ccccc1NC(=O)c1noc(C(C)C)c1[N+](=O)[O-]	.	-18.5%	.	7.08µM*	-18.7%
CCN(C(=O)COC(=O)CNC(=O)c1ccc(C)c(C)c1)C1CCS(=O)(=O)C1 (stereo not given)	-12.1%	25.1µM*	-8.5%	5.8%	36.1%[10 µM]
O=C(CSc1ncn[nH]1)NC12CC3CC(CC(C3)C1)C2	-17.9%	-14.8%	-2.3%	17.2%	-0.1%
Cc1cccc(OCc2nc(CC(=O)Nc3ccc(C)cc3C)cs2)c1	.	.	12.6%[46 µM]	.	.
COc1cccc(-c2nccc(N(C)Cc3ccco3)n2)c1	.	?	-0.1%	.	-49.1%
Cc1ccc(-c2nc3ccccc3s2)cc1NC(=S)NC(=O)c1ccccc1	-12.1%	10µM*	-2.5%	15.5%	-48.8%
Cc1cc(OCc2ccc(C(=O)n3cccn3)o2)ccc1Cl	31.6µM*	-0.3%	-3.3%	-19.7%	-9.0%[10 µM]
COc1ccc(-c2cccc(C3CC=CC4C3C(=O)N(Cc3ccccc3)C4c3ccc(C(F)(F)F)cc3)c2)cc1 (stereo not given)	.	.	.	1µM*	-44.9%[10 µM]
Cc1ccc2[nH]c3c(c2c1)CN(C(=O)CN1CCN(c2ccccn2)CC1)CC3	-22.4%	10µM*	-8.2%	-4.9%	-1.4%
CCN(CC)c1ccc2c(C)c(Cl)c(=O)oc2c1	.	?	1.5%[46 µM]	?	?
O=C(CNC(=S)N(Cc1ccccc1)Cc1cccnc1)NC1CCCCC1	-4.2%	12.6µM*	-5.4%	15.8%	-16.5%[10 µM]
COc1ccccc1OCCn1cc(/C=C(\C#N)C(=O)NCc2cccs2)c2ccccc21	-23.6%	?	-11.3%	?	-2.5%[10 µM]
NC(=O)C1CCN(C(=O)c2cc3n(n2)C(C(F)(F)F)CC(c2ccco2)N3)CC1 (stereo not given)	-11.3%	11.9µM*	-6.3%	-16.7%	-5.0%
CCCn1c(C)cc(C(=O)COC(=O)c2ccc[nH]c2=O)c1C	-14.0%	1.0%	1.9%	-3.7%	12.0%[10 µM]
O=C(Oc1ccccc1)N1CCC[C@@]2(CCN(c3ccccc3)C2)C1	-9.7%	-13.2%	.	.	1.1%
COC(=O)[C@@]1(Cc2ccc(F)cc2)[C@H]2c3cc(C(=O)N4CCCC4)n(Cc4cc(F)cc5c4OCOC5)c3C[C@H]2CN1C(=O)c1ccccc1	-16.6%	-1.4%	.	.	-57.1%
COc1ccc(OC)c(NC=C2C(=O)OC3(CCCCC3)OC2=O)c1	?	0.0891µM*	-12.9%	0.1%	0.4%
Cc1c(CCC(=O)O)c(=O)oc2c(C)c(OCc3cc4c(cc3Cl)OCO4)ccc12	.	.	.	-16.2%[9.22 µM]	-14.4%[10 µM]
Cc1cccc(CN2CCc3c(OCC(=O)NCc4ccco4)cccc3C2=O)c1	-29.9%	22.4µM*	-9.9%	-4.1%	9.2%[10 µM]
C=CCN1C(=O)C2(/C(=C(\O)c3ccc4c(c3)OCCO4)C(=O)C(=O)N2CCCOC)c2ccccc21 (stereo not given)	-18.1%	2.82µM*	5.4%	-2.8%	-15.4%[0.074 µM]
Cc1ccc(-n2c(=O)c3c(c4cc(C)ccc4n3C)n(Cc3ccc(F)cc3)c2=O)cc1	.	.	1.9%[46 µM]	.	.
CCn1ccc2cc(S(=O)(=O)N3CCC(C(=O)NCc4ccc(OC)cc4)CC3)ccc21	.	.	-13.3%[46 µM]	.	.
Cc1ccc(NC(=O)Cn2cnc3c2c(=O)n(C)c(=O)n3C)cc1C	.	.	13.9%[46 µM]	.	.
COc1ccc(N2C(=O)CC(N(CCc3ccccc3)C(=O)c3ccccc3)C2=O)cc1 (stereo not given)	.	.	.	-6.3%[9.22 µM]	-6.5%[10 µM]
O=c1cc(-c2ccccc2)oc2cc(O)c(O)cc12	17.8µM*	1.9%	.	.	-300.1%
SMILES	HPGD block	ALDH1A1 block	Lamin A splicing	HttQ103 aggreg	HTT ATP protect
CC(C)(C)OC(=O)N1CCC(c2c(C(=O)NCc3ccc4c(c3)OCO4)cnn2-c2ccccc2Cl)CC1	.	.	-7.5%[46 µM]	.	.
O=C(CSc1n[nH]c(-c2cccs2)n1)NCc1ccc2c(c1)OCO2	12.6µM*	0.6%	15.9%	4.4%	-28.0%
Cc1c(C(=O)N/N=C/C(C)C)[nH]c2ccc([N+](=O)[O-])cc12	-10.9%	14.1µM*	0.0%	7.08µM*	0.0%[1.9 µM]
COc1cccc2cc(C(=O)Nc3ccc(S(=O)(=O)NCC4CCCO4)cc3)c(=O)oc12 (stereo not given)	.	.	.	-20.4%[9.22 µM]	-3.1%[10 µM]
O=C(/C=C/c1ccc(Br)cc1)c1ccc(NC2=NCCCS2)cc1	8.91µM*	11.7%	?	0.7%	.
O=C(CSc1nc2ccccc2s1)NC1CCCc2ccccc21 (stereo not given)	11.2µM*	?	?	12.8%	3.3%[10 µM]
COc1c(/C=N/NC(N)=S)c(C)nn1-c1ccccc1	-18.2%	-2.4%	1.1%	3.3%	3.7%[10 µM]
CN1C[C@@H]2C[C@H]1CN2c1cc2c(cc1F)c(=O)c(C(=O)O)cn2C1CC1	.	.	?	2.4%	51.1%
O=C(Cn1nnc(-c2cc(C(F)(F)F)cc(C(F)(F)F)c2)n1)NNC(=S)Nc1ccc(Cl)cc1	.	1.26µM*	.	-6.9%[9.22 µM]	-10.3%[10 µM]
O=C(Nc1ccccc1C(=O)O)c1ccc(NC(=O)c2ccc(Br)o2)cc1	17.8µM*	?	15.6%	10.2%[1.84 µM]	2.24µM*
O=C(Cn1cnc2c(cnn2-c2ccccc2)c1=O)N1CCCc2ccccc21	-5.8%	-2.5%	?	-9.0%	2.9%[10 µM]
Cc1csc(SCC(=O)Nc2cc(S(=O)(=O)N3CCCC3)ccc2Cl)n1	0.3%	1.26µM*	5.6%	-2.6%	-13.4%
CCN(CC)CCCN(c1ccccc1)C1Cc2ccccc2C1	.	.	.	?	-98.2%
O=C(CC(c1ccccc1)c1ccccc1)NCC1CCCO1 (stereo not given)	7.94µM*	-3.4%	6.0%	11.5%	-1.9%
Fc1ccccc1	-9.2%	-4.7%	.	.	-17.2%
Fc1ccc(C[n+]2csc3ccccc32)cc1	10µM*	3.98µM*	?	2.1%	28.1%
CCOc1ccc(NC(=O)CSc2nnc(-c3ccncc3)n2-c2ccccc2)cc1	.	.	8.1%[46 µM]	.	.
CCCC(=O)NC1=C(C#N)C2(CCCC2)Cc2ccccc21	-11.2%	-5.2%	14.5%	-8.4%	9.6%[0.074 µM]
FC(F)(F)c1cc(CN2CCCC3(CCNCC3)C2)cc(C(F)(F)F)c1	-5.5%	-8.3%	.	.	-84.1%
COc1ccccc1NC(=S)NCCN1CCOCC1	-5.8%	2.2%	-3.4%	-9.2%	.
S=c1[nH]nc(-c2cccnc2)n1/N=C/c1ccc(Br)s1	15.8µM*	?	2.7%	15.5%	12.3%[10 µM]
CCCCc1noc2c1/C(=N\O)CC(c1ccccc1)C2 (stereo not given)	-21.2%	-0.9%	-13.9%	-17.0%	9.2%[10 µM]
CCN(CC)S(=O)(=O)c1cccc(-c2n[nH]c(=S)n2Cc2ccccc2)c1	.	7.08µM*	-15.3%[46 µM]	-13.3%	19.3%[10 µM]
Cc1ccc(Cn2c(SCC(C)C)nc3c2c(=O)n(C)c(=O)n3C)cc1	-25.4%	2µM*	9.1%	0.2%	11.4%[1.9 µM]
CCOC(=O)c1[nH]c(C)c(CN(C(C)=O)c2ccc(OCC)cc2)c1C	.	?	7.5%[9.22 µM]	7.9%[9.22 µM]	7.1%[10 µM]
O=S(=O)(c1ccccc1)N1CCC2(CCN(c3ccncc3)CC2)CC1	-6.4%	-1.8%	.	.	?
